PLK1 PBD inh: qHTS for Inhibitors of PLK1-PDB (polo-like kinase 1 - polo-box domain): Primary Screen | Serine/threonine-protein kinase PLK1 (Homo sapiens), P53350 | Plk1 PBD binding of FITC phosphopeptide, fluorescence polarization | Potency, µM, for the others: max response, negative = inhibition, actives largely listed as inhibitors | hit rate 2.8% among 360,000; further: potency means the concentration at half of the fitted maximal effect; series mostly up to about 57 µM; on the % scale 0 is the no-effect control and ±100 the full control effect; nearly all actives have a fitted effect of over 65% in size
FEN1 inh: qHTS Assay for the Inhibitors of Human Flap endonuclease 1 (FEN1); P39748; Recombinant FEN1 flap cleavage, fluorescence, 15 min; Potency, µM (top dose mostly 114 µM), inactives show top-dose activity change, negative = inhibition, hits mostly inhibitors; hit rate 0.35% among 390,000; further: potency means the concentration at half of the fitted maximal effect; on the % scale 0 is the no-effect control and ±100 the full control effect; nearly all actives have a fitted effect of over 65% in size
Target sequence (P39748 whole entry, looked up): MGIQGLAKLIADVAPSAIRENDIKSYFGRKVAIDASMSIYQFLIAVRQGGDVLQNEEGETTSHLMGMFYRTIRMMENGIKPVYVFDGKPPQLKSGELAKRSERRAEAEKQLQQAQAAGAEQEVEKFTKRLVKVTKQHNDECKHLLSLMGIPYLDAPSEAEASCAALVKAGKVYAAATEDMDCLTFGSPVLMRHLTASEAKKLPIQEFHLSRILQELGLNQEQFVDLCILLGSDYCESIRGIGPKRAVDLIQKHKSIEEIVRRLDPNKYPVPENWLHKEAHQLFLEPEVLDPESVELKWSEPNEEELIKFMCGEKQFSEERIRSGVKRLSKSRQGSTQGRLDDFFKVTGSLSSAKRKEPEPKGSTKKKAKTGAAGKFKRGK
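Enzyme 10 nM, 15 min RT preincubation with compound; start with substrate 50 nM final; reads at 0 and 15 min; qHTS titration, four-parameter Hill fit.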
VDR inhibitor: Inhibitors of the vitamin D receptor (VDR): qHTS; hit rate 0.93% among 400,000; AID 504847, 2011; VDR-SRC2-3 peptide fluorescence polarization, 2 h; Potency, µM, without a hit: max response, negative = inhibition, usual class: inhibitors; further: potency means the concentration at half of the fitted maximal effect; on the % scale 0 is the no-effect control and ±100 the full control effect
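Measured by FP: displacement of SRC2-3 coactivator peptide from VDR by library compounds, following a two-hour ambient incubation.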
TCR act: Activators of T cell receptors: qHTS campaign. primary human leukocytes, anti-CD3, IL-2 HTRF, 48 h. Potency, µM (top dose mostly 9.22 µM), for the others: at the top dose activation of IL-2 secretion, most hits filed as activators. 330,000 tested, under 10 active. AID 504894, 2011; further: % of control where 0% means no effect
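Compounds are tested in HTS on primary human leukocytes co-incubated with a-CD3 beads for 48 hr. IL-2 output is measured by time-resolved FRET.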
WRN helicase inh: qHTS for Inhibitors of WRN Helicase; Bifunctional 3'-5' exonuclease/ATP-dependent helicase WRN (Homo sapiens), Q14191; WRN helicase unwinding, fluorescent forked duplex, kinetic; Potency, µM (titrated, usually from 114 µM), inactives show top-dose activity change, negative = inhibition, hits mostly inhibitors; hit rate 0.46% among 360,000; further: potency means the concentration at half of the fitted maximal effect; on the % scale 0 is the no-effect control and ±100 the full control effect; nearly all actives have a fitted effect of over 55% in size
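WRN at 20 nM final preincubated with compound 15 min at room temperature; reaction started with 100 nM fluorophore/quencher forked duplex oligonucleotide and 2 mM ATP final. Unwinding followed kinetically by red fluorescence (ex 525, em 598 nm).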
PI5P4Ka inh: qHTS for Inhibitors of phosphatidylinositol 5-phosphate 4-kinase (PI5P4K); Phosphatidylinositol 5-phosphate 4-kinase type-2 alpha (Homo sapiens), P48426; PI5P4Kalpha enzyme, ADP-Glo luminescence, 60 min; hits give low values; max response, %; hit rate 1.2% among 330,000; AID 652105, 2013; active means max response of -50% or lower; inconclusive means between -30% and -50%; inactive means -30% or higher; further: value at the top dose of about 77 µM; on the % scale 0 is the no-effect control and ±100 the full control effect
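Human PI5P4Kalpha with substrate in 0.038 M HEPES pH 7.4, 0.28 mM EGTA, 0.1% CHAPS, 5% DMSO; reaction started with 5 microM ATP (final), 60 min at room temperature. ADP formed read by ADP-Glo luminescence.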
The depositor's hits bear a star; ? = inconclusive; . = not tested or not shown; ! = not confirmed by another sample; [ ] = remark or other dose. Shown are actives, neighbours in structure and some others; about 3.7% of the full set was active somewhere. Unless noted, the call rests on the fitted dose curve; in most records, active means well fitted curve in the direction sought with a large enough effect; inconclusive means small, poorly fitted or top-dose-only effect, or another doubt; inactive means no such curve, though single readings can be large; an effect the other way counts as inactive or inconclusive.

SMILES	PLK1 PBD inh	FEN1 inh	VDR inhibitor	TCR act	WRN helicase inh	PI5P4Ka inh
CCC1(O)C(=O)OCc2c1cc1n(c2=O)Cc2cc3cc(O)ccc3nc2-1 (centres undefined)	12µM*	?	-24%	-32%	-5%[11.6 µM]	?
COc1ccccc1N1C(=O)NC(=O)/C(=C/c2ccc3c4c(cccc24)CC3)C1=O	7.5µM*	10%	50µM*	7%[46.1 µM]	?	-58*
CC(=O)[O][Hg][c]1ccccc1	.	.	1.8µM*	.	.	.
CCN1CC2(OC(=O)c3ccccc3NC(C)=O)CCC(OC)[C@]34C1[C@H](CC23)[C@@]1(O)C[C@H](OC)[C@H]2CC4C1(O)[C@H]2OC (some centres undefined)	.	.	0%	.	.	.
Cc1cc(C)cc(-n2c(C)cc(/C=C3\C(=O)NC(=O)N(C)C3=O)c2C)c1	?	-3%	-5%	3%[46.1 µM]	-27%	-10
CCn1c(O)c(/C(C)=N/N2CCCCC2c2cccnc2)c(=O)[nH]c1=S (centres undefined)	13%	-6%	-10%	1%[46.1 µM]	?	-6
C[C@@H]1O[C@@H](Oc2c(-c3ccc(O)c(O)c3)oc3cc(O)cc(O)c3c2=O)[C@H](O)[C@H](O)[C@H]1O	-10%	?	12%	-3%	-22%	?
CCN(CC)c1ccc(/C=C2/C(=O)NC(=O)N(Cc3ccco3)C2=O)cc1	?	?	?	-6%[46.1 µM]	56µM*	-73*
CC(=O)C[C@@H](c1ccccc1)c1c(O)c2ccccc2oc1=O	.	.	-3%	.	.	.
CS(=N)(=O)CC[C@@H](N)C(=O)O (some centres undefined)	.	.	4%	.	.	.
COC1=CC2C3Cc4ccc(OC)c(O)c4[C@]2(CCN3C)CC1=O (some centres undefined)	.	.	2%	.	.	.
O=C1NC(=O)N(Cc2ccco2)C(=O)/C1=C\c1cccn1CCOc1ccc(Cl)cc1	1.9µM*	-32%	-27%	4%[46.1 µM]	50µM*	-54*
N#CC1=C(N)Oc2c(c(=O)oc3ccccc23)C1c1ccncc1 (centres undefined)	-2%	-4%	-4%	-8%	-12%	.
CCCCC/C=C\C/C=C\C/C=C\C/C=C\CCCC(=O)NCc1ccc(O)c(OC)c1	.	.	45µM*	.	.	.
CC(C)CC1C(=O)N2CCC[C@H]2[C@]2(O)O[C@](NC(=O)[C@@H]3C=C4c5cccc6[nH]c(Br)c(c56)C[C@H]4N(C)C3)(C(C)C)C(=O)N12 (some centres undefined)	.	-21%	-20%	.	.	.
CN1[C@@H](CC(=O)c2ccccc2)CCC[C@H]1C[C@H](O)c1ccccc1	-16%	-9%	2%	5%	5%	0
C[C@H]1CC[C@@]2(C)[C@@H](CC[C@@H]3[C@@H]2CC[C@]2(C)[C@@H](O)CC[C@@H]32)C1	27µM*	0%	-14%	-54%	-9%	39
Cc1o[nH]c(=O)c1C[C@H](N)C(=O)O	.	.	15%	.	.	.
Oc1ccc2c(c1)[C@@]13CCCCC1[C@@H](C2)N(CC1CCC1)CC3 (some centres undefined)	.	.	-2%	.	.	.
COc1cc(/C=C2/C(=O)NC(=O)N(c3ccccc3)C2=O)ccc1O	8.4µM*	3%	-13%	-1%[46.1 µM]	?	-59*
CCCc1[nH][nH]c(=O)c1C(c1ccc(Cl)cc1)C(C#N)C#N (centres undefined)	21µM*	2%	-41%	7%[46.1 µM]	-8%[57.1 µM]	.
CCOc1cc(OP(=S)(OC)OC)nc(CC)n1	.	.	22µM*	.	.	.
On1ccccc1=S	?	?	22µM*	4%	4%	-100*
Clc1cncc(N2CCNCC2)n1	.	.	1%	.	.	.
COc1ccc(-n2c(/C=C/c3ccc(O)c(OC)c3)nc3ccccc3c2=O)cc1	47%	-1%	-16%	.	-8%	-2
SMILES	PLK1 PBD inh	FEN1 inh	VDR inhibitor	TCR act	WRN helicase inh	PI5P4Ka inh
CCOc1cc(C=C2C(=O)NC(=S)NC2=O)ccc1O	6µM*	-15%	?	3%	50µM*	-77*
O=c1[nH]c(=S)n(-c2ccccc2)c(O)c1/C=N/N1CCCCC1c1cccnc1 (centres undefined)	-11%	-8%	29%	-6%	79µM*	-3
COc1cccc(N2C(=O)NC(=O)/C(=C/c3ccc4c(c3)Cc3ccccc3-4)C2=O)c1	3.4µM*	?	?	.	45µM*	?
Cc1c(C)c2ccc(OCC(=O)N3CCN(Cc4ccccc4)CC3)cc2oc1=O	3%	-6%	6%	2%	-6%	-4
CN1C(CC(=O)c2ccccc2)CCCC1CC(O)c1ccccc1 (centres undefined)	-12%	-1%	89µM*!	-5%	.	4
CCC1(CC)C(=O)NC(=O)N(c2ccccc2)C1=O	1%	-5%	-5%	-1%	10%	0
[N-]=[N+]=CC(=O)OCC(N)C(=O)O (centres undefined)	.	.	6%	.	.	.
CCCCCC1C(=O)O[C@H](C)[C@@H](NC(=O)c2cccc(NC=O)c2O)C(=O)OC(C)C1OC(=O)CC(C)C (some centres undefined)	.	.	-3%	.	.	.
COc1ccc(/C=C2/C(=O)NC(=O)N(c3ccccc3)C2=O)cc1CN1C(=O)c2ccccc2C1=O	6µM*	?	79µM*	0%	-8%	-53*
CCN(CC)c1ccc(/C=C2\C(=O)NC(=O)N(CC3CCCO3)C2=O)cc1 (centres undefined)	?	?	-5%	0%[46.1 µM]	-35%	-18
CC(C)[C@H](NC(=O)[C@H](CCC(=O)O)NC(=O)[C@H](Cc1ccccc1)NC(=O)[C@H](C)NC(=O)[C@@H](N)Cc1ccc(O)cc1)C(=O)N[C@H](C(=O)NCC(N)=O)C(C)C	.	.	-3%	.	.	.
Cc1cc(C=C2C(=O)N(C)C(=S)N(C)C2=O)c(C)n1-c1ccncc1	?	?	?	1%	?	?
O=C1NC(=O)[C@]2(Cc3ccccc3N3CCN(c4ccccc4)CC32)C(=O)N1Cc1ccccc1 (some centres undefined)	-18%	-13%	?	-5%	-30%	?
O=c1[nH]c(=O)n(-c2cccc(F)c2)c(O)c1/C=C1\C=Nc2ccccc21	?	11%	5%	-6%	-18%	-26
COc1c(C=C2C(=O)NC(=O)NC2=O)c(CCN(C)C(=O)c2ccccc2)cc2c1OCO2	27µM*	-11%	?	1%	1%	11
CN(C)c1ccc(/C=C2/C(=O)NC(=O)N(Cc3ccco3)C2=O)cc1	1.9µM*	-29%	?	-1%[46.1 µM]	50µM*	-58*
Cc1ccccc1CN1C(=O)C(C)N=C(c2ccccc2)c2ccccc21 (centres undefined)	.	-14%	1%	.	.	.
CCOc1cc(/C=C2/C(=O)NC(=O)N(c3ccc(CC)cc3)C2=O)ccc1OC(=O)c1cccs1	6µM*	-1%	?	4%	50µM*	-70*

Screening results: PubChem, National Center for Advancing Translational Sciences (NCATS)
